Reference: PubChem BioAssay AID488864 (Broad Institute, 2010)
Potency and affinity values are given separately. Active and inactive are the calls of the source.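 Rule for the calls: active = ATP signal reduced by compound, with fitted active dose under ten times the top valid tested dose; inactive = the rest, compounds that increase ATP levels included.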

Assay: cellular ATP toxicity in rat beta cells – cell-based, CellTiter-Glo luminescence, INS-1E, dry powder, cytotoxicity control for beta-cell cytokine protection project, dose response (AID 488864)
Conditions: INS-1E rat beta cells, 48 h, no cytokines; series mostly up to 26 µM; activity change, negative = ATP decrease: at the top concentration

Structure (SMILES) | activity change, negative = ATP decrease
C[C@@H]1CN([C@@H](C)CO)C(=O)c2cccc(NC(=O)Nc3cccc4ccccc34)c2O[C@H]1CN(C)C(=O)Nc1ccc(C(F)(F)F)cc1 | -5.68% [at 23.5 µM] (inactive)
COc1ccc(S(=O)(=O)Nc2cccc3c2O[C@@H](CN(C)S(=O)(=O)c2ccc(OC)cc2)[C@H](C)CN([C@@H](C)CO)C3=O)cc1 | 0.616% (inactive)
COc1ccc(S(=O)(=O)N(C)C[C@@H]2Oc3c(NC(=O)Nc4cccc5ccccc45)cccc3C(=O)N([C@@H](C)CO)C[C@H]2C)cc1C | 12% (inactive)
COc1ccc(S(=O)(=O)N(C)C[C@@H]2Oc3c(NS(=O)(=O)c4ccccc4)cccc3C(=O)N([C@@H](C)CO)C[C@H]2C)cc1 | 5.7% (inactive)
COc1ccc(S(=O)(=O)N(C)C[C@@H]2Oc3c(NC(=O)Nc4cccc5ccccc45)cccc3C(=O)N([C@H](C)CO)C[C@@H]2C)cc1 | 1.09% (inactive)
COc1ccc(S(=O)(=O)N(C)C[C@@H]2Oc3c(NC(=O)Nc4cccc5ccccc45)cccc3C(=O)N([C@@H](C)CO)C[C@@H]2C)cc1 | 3.54% (inactive)
COc1ccc(NC(=O)N(C)C[C@@H]2Oc3c(NC(=O)Nc4cccc5ccccc45)cccc3C(=O)N([C@@H](C)CO)C[C@H]2C)cc1 | 5.19% (inactive)
C[C@@H]1CN([C@H](C)CO)C(=O)c2cccc(NC(=O)Nc3ccccc3)c2O[C@H]1CN(C)S(=O)(=O)c1ccc(Cl)cc1 | 7.7% (inactive)
COc1ccc(S(=O)(=O)N(C)C[C@@H]2Oc3c(NC(=O)c4cccc5ccccc45)cccc3C(=O)N([C@@H](C)CO)C[C@H]2C)cc1 | 4.48% (inactive)
COc1cccc(S(=O)(=O)N(C)C[C@@H]2Oc3c(NC(=O)Nc4cccc5ccccc45)cccc3C(=O)N([C@@H](C)CO)C[C@H]2C)c1 | 3.81% (inactive)
C[C@@H]1CN([C@@H](C)CO)C(=O)c2cccc(NC(=O)Nc3cccc4ccccc34)c2O[C@H]1CN(C)S(=O)(=O)c1ccc2ncsc2c1 | -1.15% (inactive)
Cc1ccc(S(=O)(=O)N(C)C[C@@H]2Oc3c(NC(=O)Nc4ccccc4)cccc3C(=O)N([C@H](C)CO)C[C@H]2C)cc1 | 0.0817% (inactive)
C[C@@H]1CN([C@@H](C)CO)C(=O)c2cccc(NC(=O)Nc3cccc(Cl)c3Cl)c2O[C@H]1CN(C)S(=O)(=O)c1ccc2c(c1)OCCO2 | 2.89% (inactive)
C[C@@H]1CN([C@@H](C)CO)C(=O)c2cccc(NS(=O)(=O)c3ccccc3)c2O[C@H]1CN(C)Cc1ccc(C(F)(F)F)cc1 | 1.05% (inactive)
COc1ccc(S(=O)(=O)N(C)C[C@@H]2Oc3c(cccc3N(C)C)C(=O)N([C@@H](C)CO)C[C@H]2C)cc1 | 5.31% [at 23.5 µM] (inactive)
C[C@@H]1CN([C@@H](C)CO)C(=O)c2cccc(NC(=O)Nc3cccc4ccccc34)c2O[C@H]1CN(C)S(=O)(=O)c1ccc(Cl)cc1 | 3.29% (inactive)
C[C@@H]1CN([C@@H](C)CO)C(=O)c2cccc(NC(=O)Nc3cccc4ccccc34)c2O[C@H]1CN(C)S(C)(=O)=O | 1.3% (inactive)
Cc1ccc(S(=O)(=O)N(C)C[C@@H]2Oc3c(NC(=O)Nc4ccc(F)cc4)cccc3C(=O)N([C@@H](C)CO)C[C@H]2C)cc1 | 3.29% (inactive)
C[C@@H]1CN([C@@H](C)CO)C(=O)c2cccc(NC(=O)Nc3cccc4ccccc34)c2O[C@H]1CN(C)CC1CC1 | 0.187% (inactive)
COc1ccc(S(=O)(=O)N(C)C[C@@H]2Oc3c(NS(C)(=O)=O)cccc3C(=O)N([C@@H](C)CO)C[C@H]2C)cc1 | 4.08% (inactive)
C[C@@H]1CN([C@@H](C)CO)C(=O)c2cccc(NC(=O)Nc3ccccc3)c2O[C@H]1CN(C)S(=O)(=O)c1ccc(F)cc1 | -0.503% (inactive)
COc1ccc(S(=O)(=O)N(C)C[C@@H]2Oc3c(NC(=O)Nc4ccc(F)cc4)cccc3C(=O)N([C@@H](C)CO)C[C@H]2C)cc1 | 5.46% [at 23.5 µM] (inactive)
COc1ccc(S(=O)(=O)N(C)C[C@H]2Oc3c(NC(=O)Nc4cccc5ccccc45)cccc3C(=O)N([C@H](C)CO)C[C@@H]2C)cc1 | 2.53% (inactive)
C[C@@H]1CN([C@@H](C)CO)C(=O)c2cccc(NC(=O)Nc3cccc4ccccc34)c2O[C@H]1CN(C)S(=O)(=O)c1cn(C)cn1 | 2.81% (inactive)
C[C@@H]1CN([C@@H](C)CO)C(=O)c2cccc(NC(=O)Nc3cccc4ccccc34)c2O[C@H]1CN(C)S(=O)(=O)c1ccc2c(c1)OCC2 | 7.13% (inactive)
C[C@@H]1CN([C@@H](C)CO)C(=O)c2cccc(NC(=O)Nc3cccc4ccccc34)c2O[C@H]1CN(C)S(=O)(=O)c1ccc2c(n1)N(C)CCO2 | 11.8% (inactive)
